Compounds with a hit are over-represented: about 2.1% of the library has one in this group of screens.
Avidin fluor: compound fluoresces at 488/530 nm on avidin beads; compound fluorescence 488/530 nm, flow cytometry; active compounds read high; fluorescence (KMESF) at 10 µM; 0.38% of 220,000 active; AID 1775; in the data active = fluorescence above about 47
EP2 mod: modulators of human EP2 prostaglandin E2 receptor | 0.83% of 260,000 active | EP2-expressing cells, cAMP HTRF FRET, PGE2 co-stimulation | P43116 | AID 940 | induction, % at 25 µM;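 active = compounds whose cAMP rise, as percent of the full-agonist control response, exceeds 60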;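 note: rat C6 glioma line stably carrying human EP2 under a CMV promoter; the protocol text gives 20 µM as final concentration; 100% = response of wells given 1 µM PGE2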
Target sequence (P43116 whole entry, looked up): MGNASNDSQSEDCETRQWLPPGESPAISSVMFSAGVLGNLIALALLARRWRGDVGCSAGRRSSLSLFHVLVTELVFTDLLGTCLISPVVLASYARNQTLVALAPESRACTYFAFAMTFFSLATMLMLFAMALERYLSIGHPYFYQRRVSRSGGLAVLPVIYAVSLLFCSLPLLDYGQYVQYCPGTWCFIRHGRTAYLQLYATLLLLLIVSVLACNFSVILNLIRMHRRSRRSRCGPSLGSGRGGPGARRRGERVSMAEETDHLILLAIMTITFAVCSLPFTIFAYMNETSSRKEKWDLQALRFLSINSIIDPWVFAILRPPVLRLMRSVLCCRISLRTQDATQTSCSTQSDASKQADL
EP2 antag: blocks the human prostaglandin E2 receptor EP2. P43116. 0.52% of 260,000 active. inhibition, % at 25 µM. C6 glioma cells expressing human EP2, cAMP TR-FRET; cells stimulated with saturating PGE2;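 active = percent inhibition above 40 after rounding to a whole number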;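 note: rat C6 glioma host cells with rolipram phosphodiesterase inhibitor present; the protocol text gives 20 µM as final concentration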
GSH fluor: compound fluoresces at 488/530 nm on GSH beads; fluorescence (KMESF) at 10 µM; GSH beads flow cytometry, compound fluorescence 488/530 nm; active compounds read high; 0.25% of 190,000 active; in the data active = fluorescence above about 89;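 note: glutathione beads carrying GST-tagged Bcl family fusion proteins plus one bare bead set; values are compound well signal with DMSO vehicle wells as background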
HMGR II inh: E. faecalis class II HMG-CoA reductase inhibition | inhibition, % at 10 µM | purified E. faecalis HMGR, NADPH absorbance 340 nm kinetic | 0.41% of 190,000 active;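 active = inhibition above a set limit, the median over all tested compounds plus 3 SD, cut at about 9.5% in these data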;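 note: enzyme runs in reverse so mevalonate oxidation gives rising NADPH absorbance; 0% = complete reaction with DMSO and 100% = background rate lacking mevalonate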
EP2 confirm: human EP2 receptor cAMP induction, negative in counter-screens | shares compounds with EP2 mod | C6 glioma EP2 cells, cAMP HTRF induction; plus low (about EC15) PGE2 agonist | calls only at 20 µM (by protocol) | 47% of 1,300 active | AID 1080;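 active = cAMP induction above 50% in the main assay while under 30% in all four parallel counter assays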;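 note: rat C6 glioma cells stably expressing human EP2 receptor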
* marks the source's active call; other numbers are inactive results; i = inactive; . = not tested or not shown; + = active, no number; ! = not confirmed by another sample.

SMILES	Avidin fluor	EP2 mod	EP2 antag	GSH fluor	HMGR II inh	EP2 confirm
COc1ccc(CNC(=O)CSCc2cccc(Cl)c2)cc1	15	1	6	15	-6	.
CC(C)[C@@H](Cn1nc(C2CC2)ccc1=O)NC(=O)c1cc2ccccc2oc1=O	.	-45	.	.	.	.
CC(C)(C)c1ccc2c(c1)C(=O)c1ccccc1C2=O	23	16	9	14	4	.
CN(C)c1nc(N2CCOCC2)nc(N(c2ccccc2)c2ccccc2)n1	8	66*	9	266*	-1	i
Cc1nc(NCCCN2CCCC2=O)c2nnn(Cc3ccccc3)c2n1	.	3	10	.	.	.
CCOC(=O)c1c(CC(C)C)csc1N	9	72*	8	15	-2	i
Cc1cc(N/N=C/c2ccccc2)nc(N2CCOCC2)n1	15	-13	8	.	.	.
Cc1ccc2nc(SCC(=O)NCc3ccco3)c(C#N)cc2c1	5	12	15	30	-3	.
CC(=O)N(Cc1cccs1)Cc1cc2ccc(C)c(C)c2nc1Cl	22	77*	8	16	-6	i
CCSc1nnc(-c2ccc(Cl)cc2)c2ccccc12	13	66*	3	8	1	i
Cc1cc(NC(=O)CSc2ncnc3sc4c(c23)CCC(C)C4)no1 (stereo unspecified)	.	-6	7	.	.	.
Cc1cc(NC(=O)COC(=O)[C@H](Cc2c[nH]c3ccccc23)NC(=O)c2ccc(F)cc2)no1	11	23	21	24	2	.
Cc1cccc(Cn2c(Cc3ccccc3)nc3ccccc32)c1	10	93*	10	8	-6	+
COc1cc2nc(N(C)CCCNC(=O)C3CCCO3)nc(N)c2cc1OC (stereo unspecified)	8	-10	15	67	-1	.
O=C(NCc1ccccc1)N1CCCC(c2nc(-c3ccncc3)n[nH]2)C1 (stereo unspecified)	.	-20	.	.	.	.
Cc1cc2n(n1)C(c1ccc3c(c1)OCO3)Nc1c(C)cccc1-2 (stereo unspecified)	19	44	14	21	-2	.
FC(F)(F)c1nnc2ccc(N3CCOCC3)nn12	11	37	17	12	-4	.
COC(=O)c1ccccc1NC(=O)CSc1nnnn1C1CCCCC1	42	35	13	18	-1	.
O=C1CCCc2ccccc2N1Cc1cccc(Cl)c1	15	72*	9	18	-2	i
COc1cccc(OCC(=O)Nc2ccccc2-c2ccccc2)c1	12	70*	13	14	-3	+
CCOC(=O)Cn1c(S(=O)(=O)Cc2ccc(F)cc2)nc(-c2ccccc2)c1-c1ccccc1	9	28	8	13	-4	.
CCOc1ccc(Br)cc1CNCCN1CCOCC1	9	39	9	10	1	.
CCOC(=O)c1nc(NNC(C)=O)sc1C	9	5	3	9	4	.
Cc1cc(C)c2cc(C#N)c(N3CCCC3)nc2c1	7	54	4	14	-6	.
N#Cc1ccccc1Cn1cc(C#N)c2ccccc21	18	3	8	21	-1	.
SMILES	Avidin fluor	EP2 mod	EP2 antag	GSH fluor	HMGR II inh	EP2 confirm
CC(C)OC(=O)CSc1nc(Cc2ccccc2)nc2ccccc12	13	74*	7	12	-2	+
COc1cccc(N2CCN(CC(=O)c3ccc(C)cc3)CC2)c1	.	11	17	.	.	.
CCN(CC)C(=O)Cn1cc(C(=O)C(=O)NCc2ccco2)c2ccccc21	25	67*	2	23	-5	i
c1ccc(-c2noc(-c3ccccc3-c3ccccc3)n2)cc1	7	51	9	44	-6	+
Cc1cc(C)c(C)c(Cn2c(CO)nc3ccccc32)c1C	22	80*	5	12	2	+
COc1ccc(/C=C2\C(=O)NC(=O)N(c3ccc4c(c3)OCO4)C2=O)c(OC)c1OC	.	5	8	.	.	.
Cc1onc(-c2c(F)cccc2Cl)c1C(=O)OCn1nnc2ccccc2c1=O	6	77*	7	18	-1	i
CCN1CCN(CCC(=O)Nc2ccc(Cl)cc2)CC1	.	-31	11	.	.	.
COc1ccc(Cl)cc1NC(=O)CSc1nc2ccccc2c(=O)n1Cc1ccco1	.	-9	10	.	.	.
Clc1ccc(-c2nc3ccccn3c2CN2CCCCC2)cc1	10	66*	-1	15	-11	i
Cc1ccc2[nH]c3c(N4CCc5ccccc5C4)ncnc3c2c1	24	-76	28	9	-2	.
COc1cc2ccccc2cc1C(=O)NC(=S)Nc1cc(C(=O)O)ccc1C	17	100*	2	9	-2	+
COc1ccc(OCC(=O)Nc2cc(-c3nc4ccccc4[nH]3)ccc2Cl)cc1	.	-57	16	.	.	.
Cc1ccc(NC(=O)CSc2nnc(-c3ccco3)n2C)c(C)c1	.	-20	14	.	.	.
O=C(Nc1ccc2c(c1)OCO2)c1cc2nc(-c3ccco3)cc(C(F)(F)F)n2n1	.	-19	6	.	.	.
CC(C)c1ccc(/C=N/Nc2cc(N3CCOCC3)nc(N3CCOCC3)n2)cc1	5	96*	9	11	1	+
Cn1cccc1C(C(=O)NC1CCCCC1)N(C(=O)Cc1cccs1)c1ccc(F)cc1 (stereo unspecified)	.	9	10	.	.	.
Cc1c(OCc2ccccc2)c(=O)ccn1Cc1ccc(Cl)cc1	9	67*	-2	12	-2	i
COc1ccc(-n2c(-c3cccc(OC)c3)nc(=S)c3c2CCCC3)cc1	7	77*	18	4	-6	i
CCC1c2ccc(C)n2CCN1C(=O)c1[nH]nc(-c2ccccc2)c1C (stereo unspecified)	.	-18	7	.	.	.
Cc1cccc(C)c1NC(=O)CN	12	27	8	.	.	.
Cc1noc(C)c1CSc1ncnc2sc3c(c12)CCCCC3	6	56	9	21	-1	+
COC(=O)c1c(NC(=O)c2ccccc2N(C)S(=O)(=O)c2ccccc2)sc2c1CCCC2	5	54	0	19	5	i
FC(F)(F)c1cc(CO[C@H]2CCCN[C@H]2c2ccccc2)cc(C(F)(F)F)c1	.	68*	14	.	.	i
COc1ccc2cc(C)c3nn(CC(=O)NC(C)(C)C)c(=O)n3c2c1	.	-42	11	.	.	.
